Among all 300,000 compounds or so, about 37,000 (12%) were called active. The sample holds actives, similar compounds and a random draw of the others, so the mix is not that of the screen. A number with no mark means an inactive call. No stated cut-off is given here; in the data, active means max response mostly above about 13% (no sharp cut-off); inactive means mostly below about 14%.
Assay: Cycloheximide Counterscreen for Small Molecule Inhibitors of Shiga Toxin; further: read at 38.3 µM for the half of the compounds with a filed dose; 0% is about no effect
Details: cell reporter, cycloheximide protein synthesis inhibition counterscreen; stronger effect = higher value

Question: Which max response does the source give for `CCc1cccc(NC(=O)CCNS(=O)(=O)c2cccc3nonc23)c1` here?
Answer: Its max response is -2.33%.

Question: For `COc1ccc(-n2nnnc2SCC(=O)NCc2cccs2)cc1`, which max response is on record?
Answer: Its max response is -3.1%.

Question: For `CCCNC(=O)CCc1c(C)nc2c(c(C)nn2-c2ccc(C)cc2)c1C`, which max response is on record?
Answer: Its max response is -2.97%.

Question: For `O=C(NNC(=S)Nc1ccc(Br)cc1Cl)c1ccco1`, which max response is on record?
Answer: Its max response is 43.8% (active).

Question: Which max response does the source give for `COc1ccccc1OCCOc1ccc(/C=N/n2cnnc2)cc1` here?
Answer: The max response was -5.27%.

Question: Which max response does the source give for `CSCC[C@H](NC(=O)N1CCn2c1nc1ccccc12)C(=O)NC1CCCCC1` here?
Answer: Its max response is 19.4%.

Question: With `Cc1ccccc1NC(=O)NNC(=O)OC(C)(C)C` as the compound, how does the max response read?
Answer: The max response was -3.59%.

Question: For `CCCOC(=O)c1[nH]c2c(c1C)C(=O)CC(c1cc(OC)c(OC)c(OC)c1)C2` (stereo not drawn), which max response is on record?
Answer: Its max response is 3.17%.

Question: With `FC(F)(F)c1nnc2c3ccccc3c(Cl)nn12` as the compound, how does the max response read?
Answer: The max response was -3.49%.

Question: For `O=C(O)c1ccc(/C=N/NC(=O)c2ccc(Br)cc2)cc1`, which max response is on record?
Answer: The max response was -2.33%.

Question: With `CCn1c(C)cc(=O)cc1-c1ccc(Cl)cc1` as the compound, how does the max response read?
Answer: The max response was -3.63%.

Question: Which max response does the source give for `Cc1nn(-c2ccccc2)c(C)c1NC(=O)COc1ccc(Cl)cc1Cl` here?
Answer: Its max response is -1.6%.

Question: Which max response does the source give for `Cc1ccc(-n2nc(C)c(/C=N/NC(=O)c3cccs3)c2Cl)cc1` here?
Answer: Its max response is 41.5% (active).

Question: With `CC(=O)Nc1ccc(CN2CCN(Cc3ccc(F)c(F)c3)C(CCO)C2)cc1` (stereo not drawn) as the compound, how does the max response read?
Answer: Its max response is -0.733%.

Question: With `c1ccc(Nc2nc(N3CCOCC3)c3ccccc3n2)cc1` as the compound, how does the max response read?
Answer: The max response was 3.89%.

Question: For `Cc1nc(N2CCOCC2)c2c(C)c(C(=O)Nc3ccc(C(F)(F)F)cc3)sc2n1`, which max response is on record?
Answer: The max response was -1.52%.

Question: With `COC(=O)c1ccc(CSc2nnc(N)s2)o1` as the compound, how does the max response read?
Answer: The max response was 12.5% (active).

Question: For `CCOc1ccc(C(C)=O)cc1COC(=O)c1cnc(Cl)c(Cl)c1`, which max response is on record?
Answer: Its max response is -0.208%.

Question: For `Cc1c(Cl)cccc1NC(=S)NCc1ccc2c(c1)OCO2`, which max response is on record?
Answer: Its max response is -1.28%.

Question: Which max response does the source give for `Cc1nc2ccccc2cc1C(=O)N/N=C/c1ccc([N+](=O)[O-])cc1` here?
Answer: The max response was -1.28%.

Question: With `COc1ccc(NC(=O)CN2C(=O)CSC2=O)cc1` as the compound, how does the max response read?
Answer: The max response was -1.12%.

Question: Which max response does the source give for `CSCC[C@H](NC(=O)OC(C)(C)C)C(=O)N/N=C/c1cc2ccc(C)cc2nc1Cl` here?
Answer: Its max response is -2.35%.

Question: Which max response does the source give for `Cn1c(=NC(=O)c2ccc3c(c2)OCCO3)sc2cc(S(C)(=O)=O)ccc21` here?
Answer: The max response was 3.13%.

Question: For `COc1ccc(OC)c(C(=O)c2ccc(C(=O)O)cc2)c1`, which max response is on record?
Answer: Its max response is 5.22%.

Question: For `COc1ccccc1N1CCN(c2ncnc3sc(C)c(-c4ccccc4)c23)CC1`, which max response is on record?
Answer: The max response was 23.3%.

Question: For `COc1ccc(CNC(=O)C(=O)NCC2OCCN2C(=O)c2ccc(OC)cc2)cc1` (stereo not drawn), which max response is on record?
Answer: Its max response is -1.12%.

Question: Which max response does the source give for `COc1cc(/C=C/C(=O)O)cc(S(=O)(=O)Nc2ccccc2SC)c1OC` here?
Answer: Its max response is -2.09%.

Question: For `CCOC(=O)Nc1ccc2c(c1)N(C(=O)CCCl)c1ccccc1[S@]2=O`, which max response is on record?
Answer: Its max response is 4.2%.

Question: With `COC(=O)c1nn(-c2cccc(Cl)c2)ccc1=O` as the compound, how does the max response read?
Answer: The max response was 4.96%.

Question: Which max response does the source give for `Cc1noc(NS(=O)(=O)c2ccc(NC(=O)C34CCC(CC3)C4)cc2)c1C` here?
Answer: Its max response is -1.3%.

Question: For `CN1CCC(CN)(N2CCN(c3ccccc3)CC2)CC1`, which max response is on record?
Answer: Its max response is -3.21%.

Question: For `COc1ccc(N=Cc2c(O)[nH]c3ccccc23)cc1OC`, which max response is on record?
Answer: Its max response is 43.7% (active).

Question: For `Cc1cc(S(=O)(=O)NCC(C)C)ccc1OCC(=O)NC1CC1`, which max response is on record?
Answer: The max response was 1.55%.

Question: With `CC(=O)c1c(C)[nH]c(C(=O)OCC(=O)Nc2sc3c(c2C#N)CCCC3)c1C` as the compound, how does the max response read?
Answer: The max response was -1.13%.

Question: With `CC(=O)N1CCN(CC(C)(C)NS(=O)(=O)c2ccc(C)cc2)CC1` as the compound, how does the max response read?
Answer: The max response was -1.04%.

Question: With `O=C(c1ccccc1)c1ccc(OC(=O)N2CCCC2)cc1` as the compound, how does the max response read?
Answer: The max response was 37.5% (active).

Question: For `CCCNC(=S)N1CCCC(c2nc3ccccc3[nH]2)C1` (stereo not drawn), which max response is on record?
Answer: The max response was -2.62%.

Question: With `CCCCCCC(O)(CCN1CCCCC1)c1ccccc1` (stereo not drawn) as the compound, how does the max response read?
Answer: The max response was -3.74%.

Question: For `CCSc1nnc(-c2cc3c(s2)-c2ccccc2CC3)o1`, which max response is on record?
Answer: Its max response is 40.7% (active).

Question: Which max response does the source give for `CCCCCOC(=O)NCCOC(=O)Nc1ccc(C(=O)OCC)cc1` here?
Answer: The max response was -1.37%.

Question: With `CCOC(=O)c1c(NC(=S)NC(=O)/C=C/c2cccs2)sc(C)c1C` as the compound, how does the max response read?
Answer: Its max response is -0.873%.

Question: For `O=C(Cc1cc(=O)[nH][nH]1)N/N=C/c1ccccc1[N+](=O)[O-]`, which max response is on record?
Answer: The max response was -3.9%.

Question: For `CC(Sc1nc2cc(Cl)ccc2s1)C(=O)Nc1ccc2c(c1)OCO2` (stereo not drawn), which max response is on record?
Answer: Its max response is 29% (active).

Question: With `O=C(Nc1ccc2c(c1)OCCO2)C1CCCN(c2ncccn2)C1` (stereo not drawn) as the compound, how does the max response read?
Answer: Its max response is 22% (active).

Question: With `COc1cccc(C(=O)Nc2cccnc2)c1OC` as the compound, how does the max response read?
Answer: Its max response is 2.63%.

Question: With `Nc1ccc(-c2nnc(-c3ccc(-c4ccccc4)cc3)o2)cc1` as the compound, how does the max response read?
Answer: The max response was 58% (active).

Question: Which max response does the source give for `COc1cccc2cc(C(N)=O)/c(=N\NC(=O)c3ccccc3)oc12` here?
Answer: The max response was 36.9% (active).

Question: For `Cc1ccc(SCCC(=O)Nc2cc(C)on2)cc1`, which max response is on record?
Answer: The max response was 5.3%.

Question: For `Cc1ccc(C(=O)CSc2ccccc2C(=O)O)cc1`, which max response is on record?
Answer: Its max response is 20.8% (active).

Question: For `COc1ccc(C2NC(=O)C(=O)/C2=C(\O)c2ccc(Cl)cc2)cc1OC` (stereo not drawn), which max response is on record?
Answer: The max response was -4.04%.

Question: For `O=C(NCCc1c[nH]c2ccccc12)C(=O)NCC1CCCO1` (stereo not drawn), which max response is on record?
Answer: The max response was -2.43%.

Question: With `O=C(Oc1cccc(O)c1)C1CCCCC1` as the compound, how does the max response read?
Answer: The max response was 1.32%.

Question: Which max response does the source give for `O=C(N/N=C/c1cc(Cl)cc([N+](=O)[O-])c1O)C(O)(c1ccccc1)c1ccccc1` here?
Answer: The max response was -1.36%.

Question: For `COc1ccccc1CNC(=O)[C@@H]1CCCN1C(=O)[C@@H]1Cc2ccccc2CN1C(=O)OC(C)(C)C`, which max response is on record?
Answer: The max response was 8.54%.

Question: With `CCCCN=C1C([N+](=O)[O-])=CC=C2C1=NC1(CCCCC1)N2O` as the compound, how does the max response read?
Answer: Its max response is 4.25%.

Question: With `COc1ccc2oc(=O)cc(-c3cc4ccccc4o3)c2c1` as the compound, how does the max response read?
Answer: The max response was 4.74%.

Question: For `CCOC(=O)C1CCCN(CCSc2ccc(C)cc2)C1` (stereo not drawn), which max response is on record?
Answer: Its max response is 0.771%.

Question: With `COC(=O)[C@@H]1CC[C@H](C)[C@@H](c2ccc(C)cc2)N1C(=O)c1ccc(/C=N/O[C@H](C)c2cn([C@@H]3COC[C@H]3O)nn2)cc1` as the compound, how does the max response read?
Answer: Its max response is -2.13%.

Source: PubChem BioAssay AID2314 (National Center for Advancing Translational Sciences (NCATS), 2010)
